Source: PubChem BioAssay (The Scripps Research Institute Molecular Screening Center)
PLCb3 inh: blocks human PLC-beta3 enzyme activity; actives 0.18% (n = 370,000); inhibition, % at 12.2 µM; Purified PLC-beta3, fluorogenic substrate, fluorescence
PLC-gamma1 inh: PLC-gamma1 (human) inhibition, primary screen; P19174; purified PLC-gamma1, fluorogenic substrate, fluorescence; inhibition, % at 12.2 µM; actives 0.84% (n = 370,000); AID 720700; in the data active = inhibition above about 9.5%
proKLK7 act: activates the human kallikrein-7 zymogen; AID 652039; P49862; activation, % at 7 µM; actives 0.9% (n = 370,000); purified proKLK7, EDANS-DABCYL substrate fluorescence; 100% is mature enzyme control, 0% vehicle;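 active = activation above the mean of all tested compounds plus 3 SD, computed per campaign excluding outliers beyond control limits, cut at about 13% in these data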
Target sequence (P49862 whole entry, looked up): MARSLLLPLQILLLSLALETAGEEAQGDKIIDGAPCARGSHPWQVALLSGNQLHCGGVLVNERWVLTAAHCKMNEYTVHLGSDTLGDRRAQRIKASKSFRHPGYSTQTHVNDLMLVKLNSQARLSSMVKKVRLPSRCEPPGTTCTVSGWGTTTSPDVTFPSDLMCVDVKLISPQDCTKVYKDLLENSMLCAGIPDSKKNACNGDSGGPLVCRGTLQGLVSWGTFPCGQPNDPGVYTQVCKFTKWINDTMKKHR
ADAM10 inh: inhibitors of human ADAM10; actives 0.62% (n = 370,000); recombinant ADAM10, EDANS/DABCYL FRET peptide cleavage, 3 h; inhibition, % at 7 µM;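 active = inhibition above a per-campaign cutoff equal to the mean of compounds falling between control-based bounds plus 3 SD, cut at about 20% in these data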
ADAM17 inh: inhibits human ADAM17 | recombinant ADAM17, EDANS/DABCYL FRET peptide cleavage | inhibition, % at 6.95 µM | actives 0.83% (n = 370,000) | P78536;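 active = inhibition above the mean of compounds lying between control limits plus 3 SD, set per campaign, cut at about 8.5% in these data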
PLCg1 ctr: PLC-gamma1 inhibition, counter-screen for PLC-beta3 hits; inhibition, % at 12.3 µM; purified PLC-gamma1, fluorogenic substrate, fluorescence; shares compounds with PLC-gamma1 inh; actives 3.1% (n = 3,300); AID 743258; in the data active = inhibition above about 9.5%
PLCbeta3 conf: confirmation of human PLC-beta3 inhibitors; shares compounds with PLC-gamma1 inh; purified PLC-beta3, fluorogenic substrate fluorescence; inhibition, % at 12.3 µM; actives 1% (n = 3,300)
Numbers stand for hits; - = inactive; . = not tested or not shown. Compounds with a hit are over-represented: about 2.9% of the library has one in this group of screens. Cut-off read from the data, not from the text of the source, unless noted: active = inhibition above about 11%; inactive = the rest.

SMILES | PLCb3 inh | PLC-gamma1 inh | proKLK7 act | ADAM10 inh | ADAM17 inh | PLCg1 ctr | PLCbeta3 conf
CS(=O)(=O)c1ccc(C2=C(CNC(=O)c3ccncc3)[C@H]3CC[C@@H](C2)N3CCOc2ccccc2)cc1 | - | - | - | - | - | . | .
CN1CCN(CCOC2c3ccccc3CSc3ccc(Cl)cc32)CC1 (stereo not given) | - | 12.5 | - | - | - | - | -
CC1CCC/C=C/C2CC(O)CC2C(O)/C=C/C(=O)O1 (stereo not given) | - | 14.7 | - | - | - | - | -
COC(=O)C1=C(c2cccc(OCc3ccccc3)c2)C[C@@H]2CC[C@H]1N2C(=O)NCCOc1ccccc1 | - | 10.5 | - | - | - | - | -
C=Cn1ccnc1P(=S)(c1ccn(C)c1)c1nccn1C=C | - | 13.8 | - | - | - | - | -
COC(=O)C1=C(c2ccc(OCc3ccccc3)cc2)C[C@@H]2CC[C@H]1N2C(=O)NCc1ccc2c(c1)OCO2 | - | - | - | - | - | . | .
CCOC(=O)c1cncn1C(C)c1ccccc1 (stereo not given) | - | - | - | - | - | . | .
N#Cc1ccc(C(=O)N2Cc3cnnn3-c3ccccc3C2C#N)cc1 (stereo not given) | - | - | - | - | - | . | .
CC1(C)CN=C(NCc2ccccc2Cl)S1 | - | 12.2 | - | - | - | - | -
Cc1ccc(C2(O)CN3CCC2CC3)cc1 (stereo not given) | - | - | - | - | - | . | .
N#CC1c2ccccc2-n2nncc2CN1S(=O)(=O)c1ccccc1 (stereo not given) | - | 10.6 | - | - | - | - | -
Nc1ccc2c(c1)oc1ccccc12 | - | - | - | - | - | . | .
CCn1ccnc1CN1CCCC(C(=O)c2cccc(C(F)(F)F)c2)C1 (stereo not given) | - | 10.6 | - | - | - | - | -
CCOC(=O)C(O)(c1ccc(N(CC)S(=O)(=O)c2ccc(C)cc2)cc1)C(F)(F)F (stereo not given) | - | - | - | - | - | . | .
CC1CN=C(NCc2ccccc2Cl)S1 (stereo not given) | - | - | - | - | - | . | .
C[C@H]1CCC[C@@H](O)CCC/C=C/c2cc(O)cc(O)c2C(=O)O1 | - | - | - | - | - | . | .
Clc1ccc2c(c1)C(OC1CN3CCC1CC3)c1ccccc1CS2 (stereo not given) | - | - | - | - | - | . | .
